Hit rate of the full screen: of about 2,400 compounds, about 1,800 (75%) were called active. Cut-off read from the data, not from the text of the source: active = inhibition above about 22%; inactive = the rest. So high a share suggests a set chosen from earlier hits. These entries were drawn from the full list.
Assay: nonselective antagonists in TAAR1 counter-screen cells, counter-screen for hTAAR1 antagonist project, cell-based, fluorescence, calcium (AID 651780);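 note: CHO-Ga16 host cells stimulated with ATP at an EC80 level; 0% = agonist EC80 plus vehicle and 100% = vehicle without agonist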
Conditions: counterscreen cell line, antagonist mode, at 3 µM, active compounds read high
With `COC(=O)C1=C(c2ccccc2OCc2ccccc2)C[C@@H]2CC[C@H]1N2C(=O)NCc1ccc(OC)cc1` the inhibition was 22.2% (active). For `COC(=O)C1=C(c2ccc(F)cc2OCc2ccccc2)C[C@@H]2CC[C@H]1N2C(=O)NCc1ccc(OC)c(OC)c1`, the inhibition was 24.8% (active). For `O=C1C2(Cl)C3(Cl)C4(Cl)C(Cl)(Cl)C5(Cl)C3(Cl)C1(Cl)C5(Cl)C24Cl` (stereo not drawn), the inhibition was 24.9% (active).

— PubChem BioAssay AID651780 (The Scripps Research Institute Molecular Screening Center, 2012)
